Data reported in PubChem BioAssay AID463212 (Sanford-Burnham Center for Chemical Genomics, 2010).
Among all 330,000 compounds or so, about 4,400 (1.3%) were called active.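 The calls were made as follows: active = growth inhibition of the mutant yeast at or above 50%; inactive = the rest.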 This excerpt belongs to a sample that is enriched for actives.

Assay: growth inhibitors of tim23-1 mutant yeast, primary screen, luminescence, uHTS (AID 463212);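 also: temperature-sensitive mutant grown at 25 °C; plate controls were DMSO-treated mutant yeast for no effect and medium wells lacking yeast for full effect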
Conditions: S. cerevisiae tim23-1 growth, BacTiter-Glo luminescence, 24 h; at 20 µM; stronger effect = higher value

| Compound | inhibition |
| --- | --- |
| COc1cc2ccccc2cc1C(=O)N1CCOCC1 | 22.5% (inactive) |
| Cc1csc(NC(=O)c2ccc(C)s2)n1 | 17% (inactive) |
| COc1cccc(CN2C(=O)CCC2(C)C(=O)NC2CCCCCC2)c1 (configuration not stated) | -1.86% (inactive) |
| CCN(CC)C(=O)N1CCN(C(=O)c2ccc(C)cn2)CC1 | 8.95% (inactive) |
| COc1ccc(C/C(N)=N/OC(=O)c2ccco2)cc1OC | 2.63% (inactive) |
| CC1CCCCC12NC(=O)N(CC(=O)N1CCN(c3ccccc3)CC1)C2=O (configuration not stated) | 17.7% (inactive) |
| N#Cc1ccccc1S(=O)(=O)N1CCN(Cc2c(O)ccc3ccccc23)CC1 | 21.3% (inactive) |
| Cc1ccc(CNC(=O)c2cccnc2Cl)cc1 | -14.6% (inactive) |
| CCC(C)(C)n1nnnc1CN1CCN(c2nc3ccc(C)cc3cc2C#N)CC1 | 40.5% (inactive) |
| CCOC(=O)C[C@H]1c2ccc(C(F)(F)F)cc2S(=O)(=O)N1c1ccccc1 | 33.9% (inactive) |
| CCCc1cc(C(=O)Nc2ccc(Cl)cn2)cs1 | 33% (inactive) |
| O=C1Nc2ccccc2/C1=C/c1ccnc2ccccc12 | 51.2% (active) |
| CCOc1ccc(C(C)NC(=O)CN2C(=O)NC3(CCCCC3)C2=O)cc1OCC (configuration not stated) | 7.68% (inactive) |
| O=C(Nc1ccccc1)c1ccc2c(c1)OCCCO2 | 51% (active) |
| O=C(COC(=O)/C=C/c1cn(-c2ccccc2)nc1-c1cccnc1)Nc1ccc(Cl)cc1Cl | 20.1% (inactive) |
| CC(=O)Nc1ccc(N2C(=O)CC(Sc3nccc(C)n3)C2=O)cc1 (configuration not stated) | 10.2% (inactive) |
| COc1ccc2nc(NC(=O)[C@@H]3CCCN3C(=O)c3cccs3)sc2c1 | 25.9% (inactive) |
| COc1ccc(S(=O)(=O)N2CCN(C(C)C(=O)Nc3ccc(C(C)C)cc3)CC2)cc1 (configuration not stated) | 50.6% (active) |
| O=C(Nc1ccc(NC(=O)c2ccc3c(c2)OCO3)cc1)c1cccc(Cl)c1 | 1.12% (inactive) |
| O=C(OCc1cc2ccccc2[nH]c1=O)c1cccnc1 | -4.57% (inactive) |
| Cc1ccc(CS(=O)(=O)c2ncc(Cl)c(C(=O)Nc3nnc(C)s3)n2)cc1 | 18.2% (inactive) |
| O=C(O)C1CCCN(CCC=C(c2ccccc2)c2ccccc2)C1 (configuration not stated) | 4.65% (inactive) |
| CN(C(=O)COC(=O)CNC(=O)C12CC3CC(CC(C3)C1)C2)c1ccccc1 | 3.66% (inactive) |
| CCc1ccc2oc(-c3ccc(N)cc3)nc2c1 | 65.6% (active) |
| C=C1CCC(N(O)c2cc(C)on2)C(=C)CCC2C1CC2(C)C (configuration not stated) | 55.5% (active) |

| Compound | inhibition |
| --- | --- |
| Cc1cccc(/C=N/NC(=O)CNc2cccc3ccccc23)n1 | 17.8% (inactive) |
| COc1ccc(/C=C(\C#N)C(=O)OCC(=O)N(C)C2CCS(=O)(=O)C2)cc1 (configuration not stated) | -18.1% (inactive) |
| COc1ccc(NC(=O)/C(C#N)=C\c2cc(OC)c(OCc3ccc(C(=O)O)cc3)cc2Br)cc1 | 20.5% (inactive) |
| COc1ccccc1C1=CC(=O)C[C@H](c2ccc(F)cc2)C1 | 35.3% (inactive) |
| CCOC(=O)C1CCN(C(=O)c2cccc(S(=O)(=O)N(CC)c3ccccc3)c2)CC1 | 14.3% (inactive) |
| COc1ccc(N(CC(=O)Nc2cccc3ccccc23)S(C)(=O)=O)c(OC)c1 | 6.45% (inactive) |
| CC(C)NC(=O)NNc1c(Cl)cncc1Cl | 2.69% (inactive) |
| Cc1cccc(NC(=S)Nc2ccc3cn[nH]c3c2)c1 | -3.63% (inactive) |
| COc1ccc(Oc2cn[nH]c2-c2ccc(OC)cc2O)cc1 | 66.3% (active) |
| CC(=NCc1ccco1)c1c(C(F)(F)F)[nH]n(-c2nc3ccccc3s2)c1=O | 22.4% (inactive) |
| C#CCOc1ccc(/C=C2/C(=O)ON=C2C)cc1OCC | 28.2% (inactive) |
| CCC[C@H]1CCCC/C=C\CCCC(=O)OCCN1C(=O)OC(C)(C)C | 9.84% (inactive) |
| CCOC(=O)C1=C(CSc2nccn2C)NC(=O)NC1c1ccc(OC)cc1 (configuration not stated) | 7.63% (inactive) |
| CCCC(=O)N1CCN(c2nnc(-c3ccc(C)cc3)c3ccccc23)CC1 | 50.5% (active) |
| Cc1cccc(NC(=O)c2nc(S(=O)(=O)Cc3ccccc3)ncc2Cl)c1 | 75.9% (active) |
| O=C(COC(=O)Cc1ccc([N+](=O)[O-])cc1)NC1CCCCCC1 | 19.1% (inactive) |
| O=C1c2cccc3c([N+](=O)[O-])ccc(c23)C(=O)N1CC1CCCO1 (configuration not stated) | 87% (active) |
| COC(=O)c1cc2occc2n1Cc1nc(-c2ccccc2C)oc1C | 4.08% (inactive) |
| CC1=NN(C(N)=S)C(=O)C1N=Nc1cc(Cl)ccc1Cl (configuration not stated) | 36.9% (inactive) |
| Cc1cc(/C=C(/C#N)C(=O)Nc2ccc(Cl)cc2)c(C)n1-c1cccnc1 | 5.94% (inactive) |
| CCOc1ccc(OCC(=O)Nc2c3c(nn2C(C)(C)C)CS(=O)(=O)C3)cc1 | 11.1% (inactive) |
| Nc1nnnn1CC(=O)N/N=C/c1ccc(-c2cccc(Cl)c2)o1 | 1.59% (inactive) |
| CCOc1ccc(NC(=O)CCC(=O)n2nc(C)cc2C)cc1 | 14.6% (inactive) |
| COC(=O)c1cc(OCC(=O)NC2CCCc3ccccc32)cc(C(=O)OC)c1 (configuration not stated) | 16.8% (inactive) |
| COc1ccc(-c2nn(-c3ccccc3)cc2/C=N/Nc2ccccn2)cc1OC | 45.7% (inactive) |

| Compound | inhibition |
| --- | --- |
| COC(=O)CSC1=C(C#N)C(c2ccccc2OC)C(C(=O)OC)C(=O)N1 (configuration not stated) | 12.9% (inactive) |
| CCOc1cc(/C=C2\SC(N3CCCCC3)=NC2=O)ccc1O | 38.3% (inactive) |
| O=C1CSC(=S)N1c1ccc(Cl)c(Cl)c1 | 53.7% (active) |
| COC(=O)c1sccc1NC(=S)Nc1ccc(C)cc1 | 22.6% (inactive) |
| CC1(C)C=Cc2c(ccc3c2OC[C@@H](c2ccc(O)cc2O)C3)O1 | 81.8% (active) |
| CCN(CC(=O)Nc1ccc(OC)cc1)C(=O)c1ccc(=O)n(Cc2ccccc2)n1 | 7.12% (inactive) |
| COc1cc(/C=N/Nc2nc3ccccc3s2)ccc1O | 51.9% (active) |
| CC(=O)c1ccc(S(=O)(=O)NCCC(=O)N2CCN(c3ccccn3)CC2)cc1 | 12.9% (inactive) |
| CC(=O)Nc1sc2c(c1C(c1cccc(F)c1)N1CCN(CCO)CC1)CCCC2 (configuration not stated) | 14.7% (inactive) |
| CCc1ccc(OCC(=O)N(Cc2ccccc2)C2CCS(=O)(=O)C2)cc1 (configuration not stated) | 9.11% (inactive) |
| CCOC(=O)c1c(N)nn(C(=O)c2ccccc2)c1-c1ccccc1 | 27% (inactive) |
| CN1CN(C)c2ccc([N+](=O)[O-])c3cccc1c23 | 9.47% (inactive) |
| CCOC(=O)c1cc2c(=O)n3ccccc3nc2n(CC(C)C)c1=NC(=O)c1c(-c2c(F)cccc2Cl)noc1C | 28.6% (inactive) |
| Cc1cc(N2CCN(C)CC2)nc2ccc(NC(=S)N3CCOCC3)cc12 | 12.1% (inactive) |
| CCOC(=O)c1c(NC(=O)CCl)sc(C(=O)N(CC)CC)c1C | 5.96% (inactive) |
| O=c1nc2s/c(=C\c3ccco3)c(=O)n2nc1Cc1ccccc1 | 65.5% (active) |
| Cc1ccc2c(c1)c1ncnc(N3CCc4ccccc4C3)c1n2C | 51% (active) |
| O=C(Nc1cc(S(=O)(=O)N2CCOCC2)ccc1N1CCOCC1)c1c(F)cccc1Cl | 14.4% (inactive) |
| CCOc1ccc(C(CC(=O)O)NC(=O)Cc2ccccc2)cc1OC (configuration not stated) | -3.51% (inactive) |
| CCCc1[nH]nc2c1C(c1ccc(Br)s1)C(C#N)=C(N)O2 (configuration not stated) | 86.6% (active) |
| CC1(C)COC(c2cccn2Cc2ccccc2Cl)=N1 | 2.43% (inactive) |
| COc1ccccc1NS(=O)(=O)c1ccc(C)c(C(=O)NNC(=O)c2csc(N3CCOCC3)n2)c1 | -7.58% (inactive) |
| CCCCNC(=O)CCn1c(=O)c2ccccc2n(Cc2cc(C)ccc2C)c1=O | -7.13% (inactive) |
| CCN=c1sc(C(=O)Nc2ccccc2)c(C)n1CC | -9.39% (inactive) |
| Cc1cc(N)n2nc(-c3ccc(C(C)(C)C)cc3)cc2n1 | 72.3% (active) |

| Compound | inhibition |
| --- | --- |
| O=c1oc(-c2ccccc2NS(=O)(=O)c2ccc(Cl)cc2)nc2ccccc12 | 59.8% (active) |
| COc1ccc(C(=O)Nc2ccccc2C(=O)N/N=C/c2ccc(O)c(OC)c2)cc1 | 96% (active) |
| O=C(/C=C/c1ccc(N2CCOCC2)cc1)c1ccccc1 | 35.2% (inactive) |
| Cc1sc2ncnc(Sc3nc4ccccc4s3)c2c1C | 14.7% (inactive) |
| Cc1ccc2nc(-c3ccc(NC(=O)c4cccnc4)cc3)oc2c1 | 52% (active) |
| CC(=O)Nc1ccc(NC(=O)COC(=O)C2CCC(C(C)(C)C)CC2)cc1 (configuration not stated) | 32.6% (inactive) |
| Cc1ccc(NS(=O)(=O)c2cn(C)c(=O)n(C)c2=O)c(C)c1 | 11% (inactive) |
| Cc1c(NC(=O)CCC2CCCCC2)cc(C(=O)N2CCOCC2)cc1[N+](=O)[O-] | 7.43% (inactive) |
| Cc1cccc(C)c1NC(=O)CN(C)C(=O)CCC(=O)c1ccccc1 | 15% (inactive) |
| COc1ccc(C(c2nnnn2C2CCCCC2)N2CCN(c3ccccc3F)CC2)cc1 (configuration not stated) | 14.3% (inactive) |
| Cc1cccc(C(C)C)c1NC(=O)COC(=O)C1CC(=O)N(Cc2ccccc2)C1 (configuration not stated) | -6% (inactive) |
| O=C1Oc2ccccc2C(=O)/C1=C/c1ccccc1O | 61.1% (active) |
| COc1cc(Br)cc(/C=N/c2ncn[nH]2)c1O | 72.2% (active) |
| Cc1ccccc1OCC(=O)Nc1ccc2c(c1)ncn2C | 20% (inactive) |
| CCN(CC)CC(=O)Nc1sc2c(c1C(=O)c1ccccc1C)CCC2 | 32.5% (inactive) |
| Cc1ccc(C(C(=O)NCC2CCCO2)N(C(=O)c2snc(C(N)=O)c2N)c2ccc(C(C)C)cc2)o1 (configuration not stated) | 32.2% (inactive) |
| Cc1cc(OC(=O)c2c(Cl)cccc2Cl)nc(C)n1 | 23.1% (inactive) |
| COc1ccccc1C(=O)NC(=O)COC(=O)c1ccco1 | 1.32% (inactive) |
| O=C(NCCc1ccco1)c1nn(Cc2ccccc2)c(=O)c2ccccc12 | 8.6% (inactive) |
| CCCCn1c(O)c(N=NC(=O)Cn2c(C(F)(F)F)nc3ccccc32)c2ccccc21 | -27.6% (inactive) |
| CC(C)[C@H](NC(=O)OCc1ccccc1)C(=O)OCc1ccccc1 | 16% (inactive) |
| O=C1N=C(N2CCCC2)S/C1=C\c1cccc(Br)c1 | 27.3% (inactive) |
